Holding throughout (assay): NCI-60 one-dose screen, 48 h (100 = growth as untreated, 0 = no growth, -100 = all killed)
Conditions in all cases: 10 µM

The test system of experiment [1] is NCI-H23 lung.
The subject of experiment [2] is NCI-H226 lung.
Experiment [3] concerns NCI-H322M lung.
Experiment [4] has as its system NCI-H460 lung.
Experiment [5] has as its system HOP-92 NSCLC.
Experiment [6] deals with NCI-H522 lung.
Experiment [7] relates to A549/ATCC NSCLC.
In experiment [8] the test system is 786-0 renal.
Experiment [9] has as its system COLO 205 colon.
Experiment [10] concerns HOP-62 NSCLC.

This is part of a sample that, as a whole, favours compounds with a hit. Of some 83,000 tested, about 20% had one in any assay.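 Values shown are percent growth following 48 h exposure of cells in 96-well plates to a single concentration of compound; below 10 was considered active.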 Values without a mark were called inactive. Calls of active or inactive are those of the source.

On to `O=C(Nc1cccc(C(F)(F)F)c1)c1cncc(C#Cc2cnc3ccc(N4CCOCC4)nn23)c1`, for which the growth is -58.7% (active) in experiment [1]; -4.93% (active) in experiment [2]; 5.52% (active) in [3]; 0.042% (active) in [4]; -48% (active) in [5]; -34.1% (active) in experiment [6]. Also, the values for the growth in experiment [7], in experiment [8] and in [9] were 7.95% (active), -22.9% (active) and -48% (active), respectively.
Take `COc1ccc2nc(Cl)c(-c3cc(-c4ccccc4)nc(=S)[nH]3)cc2c1`: the growth is 72.6% in experiment [1]; 80.2% in experiment [2]; 89.4% in experiment [3]; 90.4% in experiment [4]; 54.1% in experiment [5]; 37% in experiment [6]. The growth was 93.6% in [7], 78% in [8] and 72.6% in experiment [9].
For `COc1csc(/C=N/NC(=O)c2[nH]c3ccc(Br)cc3c2-c2ccccc2)c1`, the growth was 7.1% (active) in [1]; 23.1% in experiment [2]; 34.7% in experiment [3]; -5.74% (active) in experiment [4]; 49.2% in experiment [5]; -48.5% (active) in experiment [6]. For the same compound, the growth was 13.7% in [7], 4.83% (active) in [8] and -79.9% (active) in [9].
On to `CC1(C)[C@@H](NCO)CC[C@]2(C)[C@H]3C(=O)C=C4[C@@H]5C[C@](C)(CO)CC[C@]5(C)CC[C@@]4(C)[C@]3(C)CC[C@@H]12`, for which the growth in experiment [1] was 66.5%; in [2] it was 68%; in [3] it was 63.1%; in experiment [4] it was 0.687% (active); in [5] it was 52%; in experiment [6] it was 72.7%. Further, the growth in [7] was 60%; in [8], 42.8%; in experiment [9], 24.6%.
For the compound `COc1cc(NC(=O)c2cc(-c3ccc(F)cc3F)ccc2O)cc(OC)c1OC`, the growth is 26.2% in [1]; 50.9% in experiment [2]; 38.4% in experiment [3]; 22.5% in [4]; -11.8% (active) in experiment [5]; 7.09% (active) in experiment [6]. For the same compound, the growth in experiment [7] is 37.1%; in [8], 54%; in experiment [9], 116%.
Consider `Clc1ccc2c(N/N=C/c3c[nH]c4ccc(Br)cc34)ccnc2c1`, for which the growth in [1] is -85.4% (active); in experiment [3], -96.9% (active); in experiment [10], -59.1% (active); in experiment [4], 9.83% (active); in experiment [5], -69.1% (active); in experiment [6] it was -66.9% (active). Moreover, the growth in [7] is 1.71% (active); in experiment [8], -54.7% (active).
For the compound `Cc1ccc(NCC(=O)Nn2c(COc3ccccc3)nc3ccccc3c2=O)cc1`, the growth is 67.8% in experiment [1]; 66.3% in experiment [2]; 85.9% in experiment [3]; 81.4% in experiment [4]; 58.1% in [5]; 71.7% in experiment [6]. For the same compound, the growth is 77.9% in experiment [7], 66.4% in experiment [8] and 85% in experiment [9].
As to `CN1C/C(=C\c2ccc(O)cc2O)c2[o+]c3cc(O)ccc3cc2C1`, the growth is 56.6% in [1]; 56.3% in experiment [2]; 88% in experiment [3]; 35.8% in experiment [4]; 58.8% in experiment [5]; -0.58% (active) in experiment [6]. Also, the growth in experiment [7] was 99.5%; in experiment [8], 41.7%; in experiment [9], 58.3%.
Consider `O=C1Nc2cc(Cl)ccc2/C1=C/c1ccc(OCc2ccc(Br)cc2F)cc1`, for which the growth in experiment [1] was -68.8% (active); in experiment [2], -70.6% (active); in experiment [3], 5.43% (active); in experiment [4], -81.5% (active); in [5] it was -43.4% (active); in [6] it was -52.5% (active). Also, the growth was -75.2% (active) in experiment [7], -88.7% (active) in experiment [8] and -43% (active) in experiment [9].
Take `O=C(CSc1nnc(-c2c[nH]c3ccccc23)n1-c1ccccc1)Nc1ccc(C(=O)/C=C/c2ccccc2Cl)cc1`: the growth is 36.1% in experiment [1]; 75.6% in experiment [2]; 97.3% in experiment [3]; 89% in [4]; 96.5% in [5]; 83.1% in [6]. Also, the growth in [7] is 91.1%; in experiment [8], 103%; in experiment [9], 96.2%.
Turning to `Cc1cccc(NC(=O)CSc2nc3ccc(F)cc3c(=O)n2-c2ccc(Cl)cc2)c1C`, the growth in experiment [1] was 63%; in [3] it was 81.6%; in [10] it was 26.5%; in experiment [4], 57.9%; in [5], 26.9%; in experiment [6], 77%. Also, the growth in [7] is 72.5%; in experiment [8], 34.7%.
On to `CC(=O)c1cc(C(=O)N2c3ccccc3Sc3ccccc32)n2ccc(C)cc12`, for which the growth in [1] was 42%; in [2] it was 40.2%; in [3] it was 72.2%; in [4] it was 12.3%; in experiment [5], 38.1%; in experiment [6], 49.6%. Besides, the growth is 56.9% in experiment [7], 44.5% in [8] and 67.7% in experiment [9].
For the compound `O=C(COc1ccc(NC(=O)Nc2ccc(Cl)cc2)cc1)N=Nc1c(O)[nH]c2ccc([N+](=O)[O-])cc12`, the growth was 21.4% in [1]; 22.4% in experiment [2]; 53.3% in experiment [3]; 17.5% in experiment [4]; -36.2% (active) in experiment [5]; 8.06% (active) in experiment [6]. The growth in experiment [7] was 105%; in experiment [8], 53.6%; in experiment [9], 23%.
As for `Nc1nc(Nc2ccc(Cl)cc2)n(Cc2cccc(Br)c2)n1`, the growth is -37.9% (active) in experiment [1]; -12.6% (active) in [2]; 11.8% in [3]; -65.9% (active) in experiment [4]; -49.5% (active) in experiment [5]; -46.2% (active) in [6]. Also, the growth in [7] was 8.74% (active); in experiment [8], -46.8% (active); in [9], -68.8% (active).

Values taken from PubChem BioAssay (NCI).
